# In PMC9838217, “Structure of SALL4 zinc finger domain reveals link between AT-rich DNA binding and Okihiro syndrome”:
# Numbering of substitutions follows the chain as printed.
# Key:
# Assay in all cases: HT-SELEX; high values mean tight binding
# Conditions in all cases: protein: recombinant; vector His6-GST; dsDNA, one strand shown
# [1] = target: T1, SALL4 ZFC4 WT (HT-SELEX) (Mus musculus, UniProt Q8BX22 870-940)
# T1 sequence: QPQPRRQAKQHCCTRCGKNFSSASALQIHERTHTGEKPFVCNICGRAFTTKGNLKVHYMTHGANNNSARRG
# Summary of the method: (§1)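 Up to 6 cycles of selection were run in triplicate. In each, purified recombinant mouse SALL4 zinc finger cluster 4 (residues 870–940, 1 µg) was incubated with library DNA (1.5 µg first cycle, 200 ng later) in 100 µl of 10 mM Tris–HCl pH 7.5, 50 mM NaCl, poly(dI-dC), DTT for 10 min at room temperature, then complexes were captured on Ni2+ beads, washed and PCR-amplified; final pools were MiSeq-sequenced and scanned for 6-mers. Binding signal is each canonical k-mer's read fraction as fold change versus the initial random library.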
# [2] = target: T2, SALL4 ZFC4 R900W (HT-SELEX) (Mus musculus, UniProt Q8BX22 870-940, R900W)
# T2 sequence: T1 sequence with R31W
# Summary of the method: as §1
# [3] = target: T3, SALL4 ZFC4 G921D (HT-SELEX) (Mus musculus, UniProt Q8BX22 870-940, G921D)
# T3 sequence: T1 sequence with G52D
# Summary of the method: as §1
Sequence,binding signal [1] [fold-change vs cycle 0],binding signal [2] [fold-change vs cycle 0],binding signal [3] [fold-change vs cycle 0]
ATCACC,0.917 ± 0.0379,0.988 ± 0.0223,1.06 ± 0.0273
ATTAAA,3.73 ± 0.281,2.54 ± 0.18,2.14 ± 0.26
AACTCG,0.7 ± 0.0308,0.798 ± 0.00905,0.871 ± 0.024
CCTCCA,0.517 ± 0.0262,0.603 ± 0.0398,0.687 ± 0.0633
GTGTCA,0.688 ± 0.0282,0.805 ± 0.0104,0.881 ± 0.0197
AGGCAA,0.538 ± 0.0205,0.6566 ± 0.00197,0.754 ± 0.0411
ATGGTC,0.721 ± 0.0351,0.8234 ± 0.00272,0.902 ± 0.0335
ATTCTA,2.06 ± 0.0756,2.07 ± 0.113,1.81 ± 0.213
GGTGGA,0.462 ± 0.0279,0.536 ± 0.0251,0.619 ± 0.0493
GAGACA,0.735 ± 0.0463,0.867 ± 0.0277,0.933 ± 0.0384
CATTTA,1.86 ± 0.0709,1.83 ± 0.108,1.69 ± 0.163
GCATCA,0.645 ± 0.017,0.724 ± 0.00868,0.83 ± 0.0436
GTTATA,2.5 ± 0.231,2.05 ± 0.15,1.78 ± 0.179
CAGGAG,0.48 ± 0.0178,0.596 ± 0.041,0.676 ± 0.0293
ATAGGC,0.52 ± 0.0405,0.585 ± 0.0153,0.733 ± 0.0725
CTCGTC,0.385 ± 0.0153,0.487 ± 0.019,0.571 ± 0.0514
ACAGCA,0.623 ± 0.0211,0.694 ± 0.0191,0.793 ± 0.0143
ACTTTG,1.14 ± 0.054,1.27 ± 0.0366,1.24 ± 0.052
ACCTTA,1.43 ± 0.0462,1.6 ± 0.0314,1.44 ± 0.0668
ACTCGA,0.761 ± 0.0231,0.839 ± 0.0214,0.905 ± 0.00699

Sequence,binding signal [1] [fold-change vs cycle 0],binding signal [2] [fold-change vs cycle 0],binding signal [3] [fold-change vs cycle 0]
AGTACT,1.32 ± 0.0981,1.45 ± 0.094,1.4 ± 0.116
CTCCAA,0.746 ± 0.0518,0.878 ± 0.04,0.924 ± 0.0231
GCAACC,0.327 ± 0.0217,0.365 ± 0.0107,0.503 ± 0.0559
CTTATC,1.5 ± 0.0472,1.62 ± 0.0833,1.44 ± 0.0973
CACGGA,0.395 ± 0.0417,0.459 ± 0.0312,0.571 ± 0.0613
AAATAA,3.25 ± 0.208,2.56 ± 0.166,2.14 ± 0.25
AGTTAT,2.81 ± 0.247,2.13 ± 0.15,1.89 ± 0.186
CATTGG,0.754 ± 0.0443,0.867 ± 0.0514,0.924 ± 0.0186
ATCGAC,0.576 ± 0.0406,0.632 ± 0.033,0.759 ± 0.0482
CACCTG,0.456 ± 0.0357,0.549 ± 0.0259,0.631 ± 0.0331
CCATAG,0.841 ± 0.0326,0.91 ± 0.0505,0.94 ± 0.039
CTTAGA,1.28 ± 0.0284,1.45 ± 0.0641,1.36 ± 0.0933
GAGCTC,0.338 ± 0.0166,0.439 ± 0.0575,0.585 ± 0.0582
AACGCT,0.549 ± 0.0698,0.603 ± 0.0229,0.738 ± 0.0676
ATCCCG,0.428 ± 0.0246,0.4832 ± 0.00274,0.574 ± 0.0423
TGCAAA,1 ± 0.0674,0.975 ± 0.0411,1.03 ± 0.0183
AATTCG,0.945 ± 0.024,1.008 ± 0.0043,1.07 ± 0.0346
TACACA,1.21 ± 0.07,1.3 ± 0.0721,1.29 ± 0.0617
CGGATC,0.362 ± 0.0382,0.438 ± 0.0155,0.571 ± 0.02
ATGGGG,0.486 ± 0.0322,0.546 ± 0.0309,0.615 ± 0.052

Sequence,binding signal [1] [fold-change vs cycle 0],binding signal [2] [fold-change vs cycle 0],binding signal [3] [fold-change vs cycle 0]
GTGAAA,1.16 ± 0.0303,1.27 ± 0.0355,1.19 ± 0.0481
AATTAA,3.49 ± 0.279,2.6 ± 0.189,2.2 ± 0.282
AATTGC,0.939 ± 0.042,0.962 ± 0.0218,1.04 ± 0.0209
CCTTAG,0.925 ± 0.0277,1.06 ± 0.0431,1.04 ± 0.0492
GTATAA,2.08 ± 0.124,1.96 ± 0.165,1.74 ± 0.197
GAATTC,1.29 ± 0.0387,1.38 ± 0.0509,1.33 ± 0.0652
AGAGGA,0.933 ± 0.0495,1.09 ± 0.0506,1.07 ± 0.0639
GAATAA,2.13 ± 0.0471,2.1 ± 0.122,1.82 ± 0.178
CCACCA,0.417 ± 0.0318,0.471 ± 0.033,0.582 ± 0.0561
CGGATA,0.674 ± 0.0155,0.747 ± 0.0235,0.823 ± 0.043
AGTATG,1.43 ± 0.0699,1.49 ± 0.072,1.38 ± 0.0928
CTAGAG,0.862 ± 0.0503,1 ± 0.0918,1.03 ± 0.068
ACCAGA,0.795 ± 0.0237,0.921 ± 0.0435,0.947 ± 0.0126
ACTCAG,0.865 ± 0.0453,0.97 ± 0.0144,0.994 ± 0.0115
ACACGT,0.75 ± 0.0296,0.89 ± 0.061,0.954 ± 0.0298
GAGCAC,0.415 ± 0.0413,0.537 ± 0.0508,0.674 ± 0.0417
AACATA,2.08 ± 0.152,1.96 ± 0.129,1.76 ± 0.196
CACTAA,1.22 ± 0.0467,1.38 ± 0.0225,1.29 ± 0.0518
AGGACT,0.864 ± 0.0148,0.994 ± 0.0593,1.02 ± 0.0375
ACATAT,2.28 ± 0.213,1.97 ± 0.122,1.75 ± 0.16
